Assay outcomes deposited in PubChem by National Center for Advancing Translational Sciences (NCATS).
The list is not random: actives were taken first. Their share in the collection is about 2.4%.
D2 PAM-1 = positive allosteric modulators of human D2 dopamine receptor; DiscoveRx D2 beta-arrestin cells, luminescence, 90 min; 100% = 57 uM dopamine signal; potentiation, % (concentration not given with the values); hit rate 0.23% among 360,000; AID 624464; in the data active = potentiation above about 50%; inconclusive = mostly about 30% to 49%
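PathHunter beta-arrestin assay in DiscoveRx D2 cells. Compounds were added with an EC20 of dopamine (50 nM final) for 90 min at 37 deg C. Luminescence was read 1 h after detection reagent, with 57 uM dopamine as the EC100 control.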
D2 antagonist = antagonists of human D2 dopamine receptor. P14416. HEK293 TREx D2 cells, calcium flux, dopamine EC80. inhibition, % at 10 µM. hit rate 2% among 340,000. AID 485344; in the data active = inhibition above about 30%; inactive = below that, where a call was filed; note: 0% is about no effect
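Tetracycline-induced HEK293 TREx cells expressing D2 receptor forced-coupled to calcium signalling, loaded with no-wash calcium dye. Compounds added and calcium flux read 180 s, then dopamine added at EC80 and read a further 180 s.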
D2 ag-1 = D2 dopamine receptor (human) agonism | P14416 | HEK293 T-REx D2 cells, calcium flux agonist mode | activation, % at 2 µM | hit rate 0.53% among 340,000 | AID 485358;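 active = activation over 3 SD above normal in the single-dose calcium agonist read, cut at about 30% in these data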; note: 0% is about no effect
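Tetracycline-induced HEK293 T-REx cells with force-coupled D2 receptor, plated overnight at 30 C, loaded with no-wash calcium dye. After a 10 s baseline, compound was pin-added and calcium flux read kinetically for 180 s; calcium rises flagged agonists.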
D2 PAM-2 = D2 dopamine receptor (human) potentiation; P14416; HEK293 T-REx D2, calcium flux, EC20 dopamine potentiation; potentiation, % at 10 µM; hit rate 0.34% among 340,000; AID 485347;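 active = potentiation over 3 SD above the plate norm, cut at about 30% in these data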; note: 0% is about no effect
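Tetracycline-induced Hek293 Trex D2 cells, force-coupled to calcium, loaded with no-wash calcium dye. Compound added with 180 s kinetic read for agonism, then EC20 dopamine and a further 180 s read for potentiation.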
D2 ag-2 = human D2 receptor agonism in beta-arrestin assay; activation, % (no concentration beside the values); P14416; DiscoveRx PathHunter D2 beta-arrestin, luminescence, 90 min; 100% = 57 uM dopamine signal; AID 624465; hit rate 0.084% among 360,000; in the data active = activation above about 40%; inconclusive = between about 15% and that limit
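DiscoveRx PathHunter D2 beta-arrestin cells (2,100/well) attached overnight, then compound-stimulated 90 min at 37 C in HBSS/10 mM HEPES/0.1% Tween-20 buffer; beta-galactosidase complementation read by luminescence after 1 h at ambient temperature. Dopamine 57 uM final (EC100) as control.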
D3 arrestin ag = confirmation of human D3 dopamine receptor agonists, beta-arrestin. hit rate 4% among 2,300. DiscoveRx D3 beta-arrestin cells, luminescence, 90 min. shares compounds with D2 ag-1. AID 720506. Potency, µM (titrated, usually from 76.9 µM), without a hit: at the top dose activation, usual class: activators;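 note: potency is the fitted concentration of half-maximal effect; 100% = dopamine control response; nearly all actives have a fitted effect of over 70% in size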
Target sequence (P35462 whole entry, looked up): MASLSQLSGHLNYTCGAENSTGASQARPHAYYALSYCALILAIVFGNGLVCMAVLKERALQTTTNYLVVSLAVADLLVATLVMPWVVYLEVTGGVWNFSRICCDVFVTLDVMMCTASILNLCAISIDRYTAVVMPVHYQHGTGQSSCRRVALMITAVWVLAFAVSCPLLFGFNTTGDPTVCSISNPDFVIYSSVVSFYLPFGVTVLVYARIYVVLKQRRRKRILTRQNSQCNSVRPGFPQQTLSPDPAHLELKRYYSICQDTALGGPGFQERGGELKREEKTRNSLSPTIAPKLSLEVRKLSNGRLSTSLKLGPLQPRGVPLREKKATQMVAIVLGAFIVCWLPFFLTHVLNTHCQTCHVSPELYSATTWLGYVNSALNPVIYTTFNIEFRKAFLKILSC
D2 ag-3 = counter-screen for D3 agonists: human D2 dopamine receptor agonism; shares compounds with D2 ag-1; DiscoveRx PathHunter D2 beta-arrestin, luminescence, 90 min; response scale: percent relative to full dopamine signal; Potency, µM (highest dose often 76.9 µM), inactives show at the highest dose activation, actives largely listed as activators; hit rate 5.9% among 2,300; note: potency is the fitted concentration of half-maximal effect; % of control where 0% means no effect; nearly all actives have a fitted effect of over 70% in size
Starred values were filed as active, the others as inactive. Unless noted, calls come from the whole dose curve; as a rule, active = well fitted activation curve with a large enough effect; inconclusive = small, poorly fitted or top-dose-only effect; inactive = flat fitted curve, though single readings scatter.

For Cc1ccc(C(C)C)c(OCC(=O)Nc2c(C(=O)c3ccccc3)oc3ccccc23)c1 the results were D2 ag-1 0 and D2 PAM-2 -16.
Cc1cccc(C(=O)Nc2ccc(C(=O)N/N=C/c3ccc4c(c3)OCO4)cc2)c1 was read as D2 PAM-1 -5, D2 antagonist -14, D2 ag-1 -1, D2 PAM-2 -12 and D2 ag-2 -1.
Screening CCNC(=S)NNC(=O)c1ccccc1OC(F)F returned D2 PAM-1 -12, D2 antagonist 33*, D2 ag-1 26, D2 PAM-2 -22, D2 ag-2 -1, D3 arrestin ag -23% and D2 ag-3 -4%.
Cc1cc2nc[nH]c(=O)n2n1 was read as D2 PAM-1 -5 and D2 ag-2 -3.
Screening COc1ccc(NC(=O)N2CCCCC2c2cccnc2)cc1 (configuration not stated) returned D2 PAM-1 1, D2 antagonist 23, D2 ag-1 -1, D2 PAM-2 14 and D2 ag-2 -1.
Cc1ccc(NC(=O)CN2CCN(c3ccccn3)CC2)cc1S(=O)(=O)N(C)C was read as D2 PAM-1 8, D2 antagonist 77*, D2 ag-1 69*, D2 PAM-2 -24, D2 ag-2 58*, D3 arrestin ag 1.4µM* and D2 ag-3 14µM*.
For Cc1cc(-c2ccc(C)c(S(=O)(=O)NCCCN3CCN(c4ccccc4)CC3)c2)on1 the results were D2 PAM-1 -8, D2 antagonist 73*, D2 ag-1 72*, D2 PAM-2 -28, D2 ag-2 11, D3 arrestin ag inconclusive and D2 ag-3 inconclusive.
For O=C(CCN1CCN(CCO)CC1)Nc1ccc(OCc2ccccc2)cc1 the results were D2 PAM-1 1, D2 antagonist 14, D2 ag-1 -1, D2 PAM-2 15 and D2 ag-2 -1.
Screening COc1ccc(S(=O)(=O)N2CCOCC2)cc1NC(=O)COc1ccccc1OC returned D2 PAM-1 -3, D2 antagonist -40, D2 ag-1 0, D2 PAM-2 2 and D2 ag-2 0.
COc1ccc(-c2noc(CCC(=O)NCCN3CCN(c4ccccc4F)CC3)n2)cc1 was read as D2 PAM-1 -32, D2 antagonist 65*, D2 ag-1 41*, D2 PAM-2 -27, D2 ag-2 -1, D3 arrestin ag -1% and D2 ag-3 18%.
For CCOC(=O)CSc1nnc(CNC(=O)c2cccc(C)c2)n1-c1ccccc1OC the results were D2 PAM-1 -1, D2 PAM-2 -3 and D2 ag-2 0.
`O=C(Cn1cc(SCc2ccc(Cl)cc2)c2ccccc21)N1CCCC1` gave D2 ag-1 0 and D2 PAM-2 3.
Screening O=C(OCCSCCOC(=O)C1CC=CCC1)C1CC=CCC1 (configuration not stated) returned D2 PAM-1 -24 and D2 ag-2 -2.
For CC12CCC(C(=O)N(CCCCN3CCN(c4ccccn4)CC3)C1=O)C2(C)C (configuration not stated) the results were D2 PAM-1 57*, D2 antagonist 84*, D2 ag-1 73*, D2 PAM-2 -21, D2 ag-2 73*, D3 arrestin ag inconclusive and D2 ag-3 0.071µM*.
Screening O=C1C=CC(n2cc(F)c(=O)[nH]c2=O)O1 (configuration not stated) returned D2 PAM-1 -11 and D2 ag-2 -3.
CCOc1ccc(/C=C/c2nc(C#N)c(N3CCC(C)CC3)o2)cc1 was read as D2 ag-1 0 and D2 PAM-2 -4.
CC(=O)N1CCCc2cc(S(=O)(=O)N(Cc3ccccc3)C(C)C)ccc21 was read as D2 ag-1 0 and D2 PAM-2 -16.
O=C(CN1CCN(c2ccccn2)CC1)NC1CCCC1 was read as D2 PAM-1 -8, D2 antagonist 9, D2 ag-1 24, D2 PAM-2 -9, D2 ag-2 7, D3 arrestin ag -13% and D2 ag-3 11%.
CCc1noc(C)c1C(=O)NNC(=O)c1nn(CC)c(=O)c2ccccc12 was read as D2 PAM-1 25, D2 antagonist 12, D2 ag-1 -1, D2 PAM-2 -1 and D2 ag-2 -5.
`O=C(C[C@@H]1C[C@@H]2c3cc(NC(=O)C4CCC4)ccc3O[C@@H]2[C@@H](CO)O1)NCc1ccc(Cl)cc1` gave D2 PAM-1 -2 and D2 ag-2 4.
Screening CC(=O)N1CCc2cc(C(=O)CN3CCN(c4ccccn4)CC3)ccc21 returned D2 PAM-1 24, D2 antagonist 93*, D2 ag-1 87*, D2 PAM-2 -29, D2 ag-2 inconclusive, D3 arrestin ag 1.6µM* and D2 ag-3 1.1µM*.
